Inconclusive results are not listed. Values without a mark were called inactive. Activity calls are given as the source filed them. The call rests on the fitted dose curve; in most records, active means well fitted inhibition curve with a large enough effect; inconclusive means small, poorly fitted or top-dose-only effect; inactive means flat fitted curve, though single readings scatter.
Assay: qHTS profiling for inhibitors of Plasmodium falciparum proliferation (AID 504749); further: nearly all actives have a fitted effect of over 60% in size;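 on activity, negative = inhibition: 0% = DMSO vehicle and full inhibition = artemisinin control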
Conditions: P. falciparum in erythrocytes, SYBR Green DNA, 72 h
Method in brief: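 In a 72 h erythrocytic culture (37 C, humidified, 5% CO2) at 2.5% hematocrit and 0.3% starting parasitemia, compounds were tested; SYBR Green I in detergent lysis buffer stained parasite DNA overnight.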

[1] = at 28.7 µM (top of the series), parasite line A
[2] = at 28.7 µM (top of the series), parasite line B
[3] = at 12.8 µM (top of the series), parasite line A
[4] = at 12.8 µM (top of the series), parasite line B
Potency means the concentration at half of the fitted maximal effect.

Cc1ccc(C(C)(C)c2ccc(C)cc2)cc1
activity, negative = inhibition [1]: 2.11%
activity, negative = inhibition [2]: -1.44%

CCCOc1cc(N)ccc1C(=O)OCCN(CC)CC
activity, negative = inhibition [3]: -3.32%
activity, negative = inhibition [4]: 4.44%

O[C@@H]([C@H](O)[C@H](O)CBr)[C@H](O)CBr
activity, negative = inhibition [1]: -11.7%
activity, negative = inhibition [2]: 1.51%

O=C(O)CCC(=O)c1ccc(-c2ccccc2)cc1
activity, negative = inhibition [3]: -3.71%
activity, negative = inhibition [4]: 12.2%

CCOc1ccc(NC(=S)Nc2ccc(OCC)cc2)cc1
activity, negative = inhibition [1]: 1.76%
activity, negative = inhibition [2]: -2.23%

C/C=C/C=C/C(=O)O
activity, negative = inhibition [1]: -0.87%
activity, negative = inhibition [2]: -21%

O=C(O)Cc1nn(Cc2ccc(Br)cc2F)c(=O)c2ccccc12
activity, negative = inhibition [1]: 0.835%
activity, negative = inhibition [2]: -5.83%

O=C(O)COc1ccc(CCNS(=O)(=O)c2ccccc2)s1
activity, negative = inhibition [1]: 12.4%
activity, negative = inhibition [2]: -10.1%

CO/N=C(\C(=O)N[C@@H]1C(=O)N2C(C(=O)[O-])=C(C[n+]3cccc4c3CCC4)CS[C@H]12)c1csc(N)n1
activity, negative = inhibition [1]: 12.2%
activity, negative = inhibition [2]: 2.56%

CC(CNC(=O)c1cccnc1)NC(=O)c1cccnc1 (stereo unspecified)
activity, negative = inhibition [1]: 8.56%
activity, negative = inhibition [2]: 11.1%

CC/C(=C(/CC)c1ccc(OP(=O)(O)O)cc1)c1ccc(OP(=O)(O)O)cc1
activity, negative = inhibition [1]: 13.6%
activity, negative = inhibition [2]: -2.71%

NC(=S)N=Nc1ccc(NN=C(N)N)cc1
Potency (parasite line A): 10 µM (active)
Potency (parasite line B): 10 µM (active)

CCCCC(CC)CCC(CC(C)C)OS(=O)(=O)O (stereo unspecified)
activity, negative = inhibition [1]: -0.0494%
activity, negative = inhibition [2]: 5.85%

Reference: PubChem BioAssay (NCATS)
